Assay outcomes from PubChem BioAssay.
In the library only some 7% were active in any assay of this set; here they are far more common.
S2 tox = Viability Counterscreen for Primary qHTS for Inhibitors of ATXN expression | Potency, µM (titrated, usually from 56.7 µM), usual class: cytotoxic | S2 cells (HEK-293 line with an ATXN2-luciferase reporter) viability, CellTiter-Fluor protease fluorescence, 24 h | 400,000 compounds, 0.49% hits; further: potency means the concentration at half of the fitted maximal effect; nearly all actives have a fitted effect of over 40% in size
D3 ag = qHTS of D3 Dopamine Receptor Agonist: qHTS; D3R DiscoveRx beta-arrestin cells, luminescence, 90 min; AID 652048, 2013; D(3) dopamine receptor (Homo sapiens), P35462; 410,000 compounds, 0.58% hits; max activation, %; in the data active means max activation above about 30%; further: 0% is about no effect
Target sequence (P35462 whole entry, looked up): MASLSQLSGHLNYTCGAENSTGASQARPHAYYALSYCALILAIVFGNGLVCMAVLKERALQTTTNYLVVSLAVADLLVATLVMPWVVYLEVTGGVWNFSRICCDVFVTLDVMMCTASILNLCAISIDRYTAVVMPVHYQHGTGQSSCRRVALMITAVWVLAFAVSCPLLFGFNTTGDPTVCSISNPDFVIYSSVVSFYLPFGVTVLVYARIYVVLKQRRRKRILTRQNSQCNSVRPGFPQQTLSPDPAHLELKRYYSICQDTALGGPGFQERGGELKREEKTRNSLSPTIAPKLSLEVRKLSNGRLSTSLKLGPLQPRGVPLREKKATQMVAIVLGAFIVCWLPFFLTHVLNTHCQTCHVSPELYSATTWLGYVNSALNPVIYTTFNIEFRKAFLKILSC
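Agonist-mode cell screen: cells plated at 1500/well and incubated overnight at 37 °C, then exposed to library compounds for 90 min at 37 °C. Detection reagent was added for 30–60 min at room temperature, and luminescence was read.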
ATXN2 expr inh = Primary qHTS for Inhibitors of ATXN expression. HEK-293 ATXN2-luciferase reporter, luminescence, 24 h. Potency, µM (doses to about 57 µM), for the others: top-dose activity change, negative = inhibition, hits mostly inhibitors. 360,000 compounds, 0.72% hits. AID 1745845, 2022; further: potency means the concentration at half of the fitted maximal effect; on the % scale 0 is the no-effect control and ±100 the full control effect; nearly all actives have a fitted effect of over 55% in size
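qHTS (up to 57 uM final) was run with 24 h compound exposure of reporter cells at 37 °C. Each well was multiplexed: SteadyGlo luminescence measured ATXN2-luciferase expression after a fluorogenic Gly-Phe-AFC viability readout (25 uM final).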
IL1B secr inh = qHTS for Inhibitors of Inflammasome Signaling: IL-1-beta AlphaLISA Primary Screen; THP-1 LPS/ATP IL-1B secretion, AlphaLISA, 16 h; hits give low values; activity change, % at 57.5 µM; 360,000 compounds, 4.7% hits; AID 743279, 2014; in the data active means activity change below about -50%; inconclusive means mostly about -30% to -49%; further: on the % scale 0 is the no-effect control and ±100 the full control effect
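Secreted IL-1B measured by AlphaLISA bead assay after 16 h compound exposure of THP-1 cells; compounds (final up to 57.5 uM) added 1 h before LPS (250 ng/mL) and ATP (1.25 mM) stimulation; lower signal means less secretion.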
DRD3 antagonist = qHTS of D3 Dopamine Receptor Antagonist: qHTS. D3R cells, DiscoveRx beta-arrestin luminescence, antagonist mode; hits give low values. max response, negative = inhibition, %. 360,000 compounds, 2.5% hits; in the data active means max response below about -50%; inconclusive means no clear call, values can overlap the other calls; further: on the % scale 0 is the no-effect control and ±100 the full control effect
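Cells plated overnight at 1500 cells/well, then exposed to library compounds with dopamine controls for 90 minutes at 37 degrees C. DiscoveRx reagent added for 30–60 minutes at room temperature; luminescence read, quantitative HTS format.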
Integrin act MD = qHTS for Activators of Integrin-Mediated Alleviation for Muscular Dystrophy; alpha7betagal myoblasts, beta-gal FDG fluorescence, 48 h; 350,000 compounds, 0.064% hits; Potency, µM (top dose mostly 38.3 µM), for the others: at the highest dose activation, hits mostly activators; AID 624291, 2012;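 further: potency means the concentration at half of the fitted maximal effect; 100% = response of the positive control SU9516; nearly all actives have a fitted effect of over 60% in size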
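alpha7betagal+/- myoblasts (passage 13, 250/well) treated 48 h at 37C with compounds at 1:260 dilution of DMSO stock. Lysed, then beta-galactosidase activity read as FDG fluorescence (ex 480/em 540) after 30 min, with pre-read for autofluorescence.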
Numbers without * were called inactive; i = inactive; ? = inconclusive; nt = not tested or not shown; [ ] = remark or other dose. Unless noted, the call rests on the fitted dose curve; in most records, active means well fitted curve in the direction sought with a large enough effect; inconclusive means small, poorly fitted or top-dose-only effect, or another doubt; inactive means no such curve, though single readings can be large; an effect the other way counts as inactive or inconclusive.

SMILES	S2 tox	D3 ag	ATXN2 expr inh	IL1B secr inh	DRD3 antagonist	Integrin act MD
CCCc1sc(N/N=C/c2ccccn2)nc1-c1ccc(F)cc1	16µM*	2	4µM*	-100*	5	-50%
O=[N+]([O-])c1ccc(N2CCN(c3ccc(F)cc3)CC2)nc1	i	-8	nt	-20	-24	25%
COc1ccc(Cl)cc1NC(=O)CN(C)CC(=O)Nc1ccc(Br)cc1	i	-9	-12%	-89*	-3	24%
CCN(CC)c1ccc2c(C)c(Cl)c(=O)oc2c1	nt	-19	18%	19	-21	2%
Cc1ccc(NC(=O)COC(=O)c2ccc3c(c2)OCO3)cc1S(=O)(=O)N1CCCCC1	i	1	-4%	-13	-12	9%
COc1cc(NC(=O)c2cc(-c3ccccc3Cl)on2)cc(OC)c1OC	i	-11	-20%	-81*	-3	-18%
Fc1cc(F)cc(Nc2nc(Cl)nc(NC3CCCC3)n2)c1	25µM*	nt	?	nt	nt	nt
Cc1nn(C(C)C(=O)NCC2CCCO2)c(=O)c2cc3occc3n12 (stereo not given)	i	4	8%	5	8	-4%
C(=C\c1sc(Nc2ccccc2)n[n+]1-c1ccccc1)/c1ccccc1	i	2	-15%	-98*	0	4%
COc1cc(CNc2ncnc3c2ncn3[C@H]2CN(Cc3ccc(F)cc3)C[C@@H](CO)O2)cc(OC)c1OC	i	-1	-1%	0	-10	nt
CCOC(=O)N1CCN(S(=O)(=O)c2ccc3[nH]c(=O)oc3c2)CC1	i	34*	-12%	2	-6	10%
COc1cccc(CC2(CO)CCCN(Cc3[nH]c4ccc(C)cc4c3C)C2)c1 (stereo not given)	?	-2	25µM*	0	-14	-53%
COc1cccc(CN2CCN(C(=O)c3ccco3)CC2)c1	i	37*	8%	0	-25	1%
COCCn1c(SCC(=O)c2ccc(CNC(C)=O)o2)nc2ccccc2c1=O	i	1	-3%	21	18	10%
COc1ccc(/C=N/Nc2cc(C)nc3ccccc23)cc1	?	-7	?	-107*	-18	-48%
COc1ccc(C(=O)NNC(=O)CCc2nc3ccccc3c(=O)[nH]2)cc1	i	1	-3%	-2	8	23%
CC(C)CNc1cc(Cl)c(S(=O)(=O)NCC(C)C)cc1C(=O)O	i	1	3%	26	-14	19%
S=C(NNc1ccnc2cc(Cl)ccc12)Nc1ccc(Cl)cc1Cl	?	-12	nt	-86*	-16	-58%
O=C(c1ccccc1Sc1ccc([N+](=O)[O-])cc1Cl)N1CCOCC1	i	0	nt	-72*	2	12%
Cc1ccc(Cn2cc(CN3CC(N4CCN(CCO)CC4)CS3(=O)=O)nn2)cc1 (stereo not given)	i	-2	13%	42	-7	nt
Cc1cc(C)cc(N(CC(=O)Nc2ccc(C(F)(F)F)cc2)S(=O)(=O)c2c(C)[nH]c(=O)[nH]c2=O)c1	i	7	8%	13	13	8%
COc1ccc(O)c(/C=N/NC(=O)c2ccc(CSc3nc(C)cc(C)n3)cc2)c1	i	4	4.5µM*	59	12	-1%
O=C(CCn1cncn1)N1CCCC(N2CCN(c3ccc(F)cc3)CC2)C1 (stereo not given)	?	-6	4%	8	11	-8%
Cc1c(Cl)ccc2c1NC(=O)C21NC(CCC(N)=O)[C@H]2C(=O)N(c3ccc(Cl)cc3)C(=O)[C@H]21 (stereo not given in full)	i	-8	-11%	0	15	3%
Cc1cc(/C=N/NC(=O)c2ccc(O)cc2)c(C)n1C1CC1	i	-3	-8%	-12	-54*	13%
SMILES	S2 tox	D3 ag	ATXN2 expr inh	IL1B secr inh	DRD3 antagonist	Integrin act MD
CC(CNC(=O)CCC(=O)N1CCOc2ccc(Cl)cc21)c1ccccc1 (stereo not given)	?	-15	-29%	?	-50*	27%
COc1ccc(CCCN2CCC(CN3C(=S)NC[C@@H]3Cc3ccccc3)CC2)cc1OC	i	-57	-7%	5	-55*	-7%
CCCNC(=O)CN1C(=O)c2cccnc2Sc2ccccc21	i	4	7%	nt	nt	nt
O=C(Nc1cccc(NC(=O)c2ccc([N+](=O)[O-])o2)c1)c1ccco1	?	1	-26%	-90*	-8	-23%
CC(=O)N(/N=C/c1ccc([N+](=O)[O-])o1)c1nc2ccccc2c(=O)n1-c1ccccc1	?	-22	nt	-19	-54*	-1%
NS(=O)(=O)c1ccc2nc(NC(=O)Nc3ccccc3F)sc2c1	i	-4	-19%	?	-16	6%
COc1ccc2ccccc2c1/C=N/NC(=O)c1sc(N)c(C#N)c1C	i	6	-13%	0	21	-19%
CCOc1cc(CNCCCN2CCOCC2)cc(Br)c1OCC(=O)Nc1cccc(C(F)(F)F)c1	nt	-9	22µM*	-22	7	?
CC1(Oc2cnc(Cl)c3ccccc23)CCN(Cc2ccc(OC(F)(F)F)cc2)C1 (stereo not given)	i	-7	11%	4	2	nt
CC(=O)c1ccc(OC(=O)c2c(-c3ccccc3Cl)noc2C)cc1	i	-12	8%	nt	nt	nt
COc1ccc(OCCOCCN2CCN(C)CC2)cc1	i	0	nt	6	9	2%
Cc1cccc(N2CCN(S(=O)(=O)c3cc4c(cc3Cl)NC(=O)CO4)CC2)c1C	i	2	-3%	11	4	1%
CS(=O)(=O)c1nc(S(=O)(=O)c2ccc(Cl)cc2)c(N2CCC(C(N)=O)CC2)s1	i	-1	7%	-79*	-9	-49%
CSc1ccc(CN2CCSCC2)cc1	?	-3	-4%	8	-16	-12%
CCOC(=O)C1CCN(CC(O)COc2ccc(C(C)(C)CC)cc2)CC1 (stereo not given)	?	2	-20%	?	11	-49%
Cc1cn([C@H]2C[C@H](O)[C@@H](CNCc3ccccc3)O2)c(=O)[nH]c1=O	i	4	6%	10	-4	5%
O=C(Nc1nc(-c2ccc(Cl)cc2)cs1)C1=COCCO1	i	1	50%	-84*	5	-3%
CCCC(c1nnnn1Cc1cccs1)N1CCN(C2CCCC2)CC1 (stereo not given)	i	-1	-10%	-19	-20	-22%
